Inconclusive results are not listed. Values without a mark were called inactive. The source made the active and inactive calls. The call rests on the fitted dose curve; in most records, active means well fitted curve in the direction sought with a large enough effect; inconclusive means small, poorly fitted or top-dose-only effect, or another doubt; inactive means no such curve, though single readings can be large; an effect the other way counts as inactive or inconclusive.

Experiment [1] addresses Cellular tumor antigen p53 (Homo sapiens) (UniProt P04637). Briefly: Primary qHTS for small molecule compounds that upregulate eGFP-tagged delta133p53alpha (in N-terminal) cells. (AID 2060322). Further: nearly all actives have a fitted effect of over 75% in size. Further: potency means the concentration at half of the fitted maximal effect.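 On activation: cells pre-induced with doxycycline then dosed without doxycycline; 0% = DMSO vehicle and 100% = reference activator.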 Conditions: NCI-H358 eGFP-delta133p53alpha fluorescence, 24 h; activation: active compounds read high. In a few lines: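 NCI-H358 cells pre-induced 24 h with 10 ng/ml doxycycline for eGFP-delta133p53alpha, plated dox-free and exposed 24 h at 37C to titrated compounds. Fixed, Hoechst-stained; gated GFP peak intensity by laser scanning cytometry, normalized to DMSO (0%) and 57.5 uM 5-azacytidine (100%).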

Experiment [2] deals with Aldehyde dehydrogenase, mitochondrial (Homo sapiens) (UniProt P05091). Briefly: qHTS for Inhibitors of the Aldehyde Dehydrogenase Family (ALDH2) Primary screen (AID 2061308).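 Further: plate controls were vehicle for no effect and reference inhibitor for full effect; nearly all actives have a fitted effect of over 55% in size.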 Conditions: ALDH2 enzyme inhibition qHTS, 1536-well; series mostly up to 56 µM.

Sequence of Cellular tumor antigen p53 (Homo sapiens) (P04637 whole entry, looked up): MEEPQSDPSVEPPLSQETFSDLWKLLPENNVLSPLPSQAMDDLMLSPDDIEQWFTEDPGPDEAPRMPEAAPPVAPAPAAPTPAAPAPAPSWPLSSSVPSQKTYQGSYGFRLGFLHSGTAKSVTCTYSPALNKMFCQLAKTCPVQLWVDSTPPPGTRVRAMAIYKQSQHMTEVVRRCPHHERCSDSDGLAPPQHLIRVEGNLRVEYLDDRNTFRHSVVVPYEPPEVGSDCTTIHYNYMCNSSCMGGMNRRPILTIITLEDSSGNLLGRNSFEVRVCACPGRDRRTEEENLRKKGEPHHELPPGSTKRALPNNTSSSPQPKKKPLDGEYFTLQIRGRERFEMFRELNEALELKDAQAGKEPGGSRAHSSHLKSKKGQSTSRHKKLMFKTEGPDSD

As to `CNS(=O)(=O)c1ccccc1Nc1nc(Nc2ccc(N3CCN(C)CC3)cc2OC)ncc1Br`, the Potency in experiment [1] is 9.53 µM (active). Also, the Potency result in experiment [2] is “inactive”.
On to `COC(=O)C1=CO[C@@H](O[C@@H]2O[C@H](CO)[C@@H](O)[C@H](O)[C@H]2O)[C@@H]2C(CO)=CC[C@H]12`, for which the activation in experiment [1] was 0%. For the same compound, in experiment [2], the Potency entry was “inactive”.
As to `C[C@@H]1O[C@@H](O[C@H]2[C@H](O[C@H]3CC[C@@]4(C)C(CC[C@]5(C)C4CC=C4[C@@H]6CC(C)(C)CC[C@]6(C(=O)O[C@@H]6OC[C@H](O)[C@H](O)[C@H]6O[C@@H]6O[C@@H](C)[C@H](O[C@@H]7O[C@H](CO)[C@@H](O)[C@H](O)[C@H]7O)[C@H](O)[C@H]6O)[C@H](O)C[C@]45C)C3(C)C)O[C@H](CO)[C@@H](O[C@@H]3OC[C@@H](O)[C@H](O)[C@H]3O)[C@@H]2O)[C@H](O)[C@H](O)[C@H]1O` (some centres not stated), in experiment [1], the activation was -2.29%. The activity change, negative = inhibition in experiment [2] was -18.4% [at 11.2 µM].
Take `COc1cc(/C=C/C(=O)O[C@H]2[C@H](O)[C@@H](CO)O[C@@]2(CO)O[C@H]2O[C@H](COC(=O)c3ccc(O)cc3)[C@@H](O)[C@H](O)[C@H]2O)cc(OC)c1OC`: the activation in experiment [1] was -19.8%. Further, the Potency result in experiment [2] is “inactive”.
The matching figures for `CC(CO[C@@H]1O[C@H](COC(=O)/C=C/c2ccc(O)c(O)c2)[C@@H](O)[C@H](O)[C@H]1O)C1(O)COC(=O)C1` (some centres not stated): 6.87% and “inactive”.
As to `C=C1CC2OC(=O)C(=C)C2C(O)/C=C(\C)CCC1O` (configuration not stated), the Potency in experiment [1] was 26.9 µM (active). Moreover, the Potency result in experiment [2] was “inactive”.
On to `COC(=O)C1=CO[C@@H](O[C@@H]2O[C@H](CO[C@@H]3O[C@H](COC(=O)/C=C/c4cc(OC)c(O)c(OC)c4)[C@@H](O)[C@H](O)[C@H]3O)[C@@H](O)[C@H](O)[C@H]2O)[C@@H]2C(CO)=CC[C@H]12`, for which the activation in experiment [1] was -14.3%. Moreover, the Potency entry in experiment [2] is “inactive”.
For the compound `COc1cc(C[C@H]2COC(=O)[C@@H]2Cc2ccc(O)c(OC)c2)ccc1O`, the activation in experiment [1] is -18.8%. Moreover, in experiment [2], the Potency result was “inactive”.
As to `CC(C/C=C/C(C)(C)O)C1CCC(C)(O)C(O)C1` (configuration not stated), in experiment [1], the activation was -11.5%. The Potency entry in experiment [2] was “inactive”.
The matching figures for `COc1cc(C(=O)OCC2=CCC3C(C(=O)O)=COC(O[C@@H]4O[C@H](CO)[C@@H](O)[C@H](O)[C@H]4O)C23)ccc1O` (some centres not stated): -9.82% and “inactive”.
Consider `CC1(C(=O)O)CC[C@]2(C(=O)OC3OC(CO)C(O)C(O)C3O)CC[C@]3(C)C(=CCC4[C@@]5(C)CC[C@H](OC6OCC(O)C(O)C6OC6OC(CO)C(O)C(O)C6O)C(C)(C)C5CC[C@]43C)C2C1` (some centres not stated), for which the activation in experiment [1] was -5.34%. In experiment [2], the Potency result is “inactive”.
On to `CC1CC2OCC3(O)CCC(O)C(C14CC(c1ccoc1)OC4=O)C23CO` (configuration not stated), for which the activation in experiment [1] was -6.11%. In addition, in experiment [2], the Potency entry was “inactive”.
For the compound `COc1cc(C[C@@]2(O)CO[C@@H](c3ccc(O[C@@H]4O[C@H](CO)[C@@H](O)[C@H](O)[C@H]4O)c(OC)c3)[C@H]2CO)ccc1O`, the activation in experiment [1] is -17%. The Potency entry in experiment [2] was “inactive”.
Regarding `C=C1C(=O)O[C@H]2CC(=C)[C@H]3CC[C@@](C)(O)[C@@H]3CC12` (some centres not stated), the Potency in experiment [1] was 15.1 µM (active). Also, the Potency result in experiment [2] is “inactive”.
`COc1ccc(C2COc3cc(O)ccc3C2)c(O)c1OC` (configuration not stated): the activation in experiment [1] is -2.29%. For the same compound, the Potency entry in experiment [2] is “inactive”.
In the same order, the values of `C=C1CCC2[C@](C)(CO)CCC[C@@]2(C)[C@@H]1CCC1=CCOC1=O` (some centres not stated) are -7.14% and “inactive”.
Take `COC(=O)C1=CO[C@@H](O[C@@H]2O[C@H](CO)[C@@H](O)[C@H](O)[C@H]2O)[C@@H]2[C@@H](C)[C@@H](O)C[C@H]12`: in experiment [1], the activation is -11.5%. In experiment [2], the Potency entry is “inactive”.
Take `C/C=C/C1=CC2=C(CO1)C(=O)[C@](C)(O)[C@H](OC(=O)c1c(O)cc(OC)c(O)c1C)C2`: in experiment [1], the activation is 3.82%. The Potency result in experiment [2] was “inactive”.
Regarding `COc1cc(/C=C/C(=O)O[C@H]2[C@H](O)[C@@H](CO)O[C@@]2(CO)O[C@H]2O[C@H](CO)[C@@H](O)[C@H](O)[C@H]2O)ccc1O`, in experiment [1], the activation was 16%. For the same compound, the Potency entry in experiment [2] is “inactive”.
Consider `COc1cc([C@H]2OC[C@]3(OC(C)=O)[C@@H](c4ccc(O[C@@H]5O[C@H](CO)[C@@H](O)[C@H](O)[C@H]5O)c(OC)c4)OC[C@H]23)ccc1O`, for which the activation in experiment [1] is -3.82%. Besides, the Potency entry in experiment [2] was “inactive”.
Regarding `COc1cc(C(=O)O)ccc1OC1OC(CO)C(O)C(O)C1O` (configuration not stated), in experiment [1], the activation is 10.7%. Besides, in experiment [2], the Potency result is “inactive”.
`N#CC(CCCN1CCN(/N=C/c2cccnc2)CC1)(c1ccccc1)c1ccccc1`: the activation in experiment [1] was -7.16%. Besides, in experiment [2], the Potency result was “inactive”.
The matching figures for `CC1=CC(=O)CC(C)(C)C1/C=C/C(C)O[C@@H]1O[C@H](CO)[C@@H](O)[C@H](O)[C@H]1O[C@@H]1OC[C@](O)(CO)[C@H]1O` (some centres not stated): -2.68% and “inactive”.
The matching figures for `C/C=C(\C)C(=O)OC1C(C)C2(O)C(C=C(CO)CC3(O)C(=O)C(C)=CC32)C2C(C)(C)C12OC(C)=O` (configuration not stated): 8.93% and “inactive”.
On to `CC(CCc1ccc(O)cc1)O[C@@H]1O[C@H](CO[C@@H]2OC(CO)[C@H](O)[C@H]2O)[C@@H](O)[C@H](O)[C@H]1O` (some centres not stated), for which the activation in experiment [1] is -13.7%. Besides, the Potency entry in experiment [2] is “inactive”.
Turning to `CC(CNS(=O)(=O)C(C)C)c1ccc(-c2ccc(C#N)cc2)cc1` (configuration not stated), the activation in experiment [1] was -9%. The Potency result in experiment [2] is “inactive”.

These data come from PubChem BioAssay (NCATS).
